Data published in the supplement of paper PMC11417369.
± gives the standard deviation of the averaged measurements. The full ranking holds about 25,000 sequences; the median of “ln(normalized median fluorescence intensity)” is about 8.9, and the highest 2% start at about 10. For the sample, the highest values were picked, then their nearest neighbours and some sequences at random.

Test system: PfAP2-LT AP2 domain (GST-tagged)
Test: gcPBM binding intensity (ln(normalized median fluorescence intensity)); higher = stronger DNA binding
How it was run: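 For binding intensity, the highest Masliner-normalised natural-log median intensity across replicate spots of either probe orientation was taken. Protein bound to the array was stained with Alexa488 anti-GST antibody and scanned at 488 nm. The protein, GST-tagged P. falciparum DNA-binding domains from E. coli at about 25 μg on average, had been applied for 1 h to an Agilent 4 × 180k array of primer-extended double-stranded 36-bp intergenic genomic probes and negative controls.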

Sequence	gcPBM binding intensity (ln)
TTTTATGTTTTAAAATGTACGTGTCAATGAATAAGT [XGTACX_site6239]	8.52 ± 0.42
AACTGCAAAAAAAGACGTACAAATTATTAATTGCAA [XGTACX_site8929]	8.88 ± 0.54
ATACAAATTGTTTAAAGTACAAATTACACCTCTTAA [XGTACX_site6888]	8.62 ± 0.44
CAAGAAAAGAAACACACACACATATATATATATATA [CACACA_site3881]	10.4 ± 0.28
GATACAAAATGGGGAACACACACATATATATATATA [CACACA_site9278]	10.1 ± 0.22
TATAAATATACAAACACACATACAAACATATATATA [CACACA_site1120]	9.24 ± 0.37
AAAAAAATTAAACATGAAGAATAAGGAACAAAAAAA [CACACA_negctrl_site1607]	8.78 ± 0.55
AACATACATAGACACACACACACACGCACACGCACA [CACACA_site6373]	10.35 ± 0.071
CATAGATACATACACGCACACACATATATATATATA [CACACA_site13]	10.2 ± 0.17
TACACATACAGACATACACACATACACATATACACA [CACACA_site6918]	9.85 ± 0.23
CACACGCACGAACACACACACATATAAATATAAATA [CACACA_site6299]	9.71 ± 0.44
TACATACACAGACACACACACATATAAATATAAATA [CACACA_site7641]	9.78 ± 0.28
TTGGTCTTTTAAAAAAGTACAAAAAAAAAAAAAAAA [XGTACX_site1665]	8.08 ± 0.55
ATTTTCTATATCTTTCAACACACAAATTTTTTTTTC [CACACA_site7918]	8.85 ± 0.45
TATGCACGCGAACACACACACACAACTAAAAAATAA [CACACA_site7251]	9.79 ± 0.37
AACACAGATAAATTAACACACACACCCATATATATA [CACACA_site9310]	9.85 ± 0.23
AAAAAAAAAAGACACACACACATATAAATATAAATA [CACACA_site6899]	9.81 ± 0.26
ATAATACGAATTTGTAGTACATTTATAATAACATGA [XGTACX_site2614]	8.65 ± 0.38
TGAGGTAACTAAATATGTACGTAACGAAGATACATA [XGTACX_site8231]	8.96 ± 0.5
ACATATATTATTATATGTACATATATTAATTATATA [XGTACX_site3400]	8.66 ± 0.28

Sequence	gcPBM binding intensity (ln)
AAAGGATATGGACACACACACACATATATATATATA [CACACA_site8686]	10.5 ± 0.15
TATATTATGACCACCACACACCTATACACATAACAT [CACACA_site7199]	9.45 ± 0.16
CACAAAGACACAAACACACACACACCCACATACATA [CACACA_site452]	9.86 ± 0.24
AAAAAAAAAAAACACACACACACATACCCATACATA [CACACA_site5575]	9.98 ± 0.22
ACTTGTAAGAAACACACACACACACCGATATATATA [CACACA_site4594]	10.1 ± 0.31
TGAACATGTTAAAATAAACACACAGCTAAGGTTTTT [CACACA_site7934]	8.94 ± 0.4
TACATACATACATACACACACACATATATATACATA [CACACA_site853]	10.1 ± 0.23
TACAGATACAGATACACACACACACCGAAATAAATA [CACACA_site4865]	10.2 ± 0.43
AAAAAAAAAAAAAAAACACACATAAAAATATAATAA [CACACA_site3855]	8.74 ± 0.63
AATAGAACAAATAAAACACACACATATATATATATA [CACACA_site8893]	9.76 ± 0.37
ATAGGTGAATACTAATATAAATTCAAGAGGGAAAAG [CACACA_negctrl_site720]	8.9 ± 0.55
GGAAAAACCATTCGCACACACACATAATATATAATA [CACACA_site1424]	9.71 ± 0.31
TATACACATAGACACACACACATACACGCACATACA [CACACA_site6908]	9.99 ± 0.17
TAATTATGCGGACACACACACACACCCAACTAAAAA [CACACA_site5427]	9.9 ± 0.26
CACGCATACAGACACACACACACACGGATATAAATA [CACACA_site6445]	10.2 ± 0.4
AAAGAAAAAAAAAACACACACACACCCATTCAATAT [CACACA_site38]	10.29 ± 0.035
ATTATGGATACATAAACACACATATATATAAAAAAA [CACACA_site4303]	9.04 ± 0.43
TGCATATACTCAAGCACACATATATATATATATATA [CACACA_site4733]	9.76 ± 0.13
TAGAAGCAGAAACACACACACATACATACACATACA [CACACA_site1467]	9.87 ± 0.35
ATCAAGCACGAACACACACACACACGCACGCCCACA [CACACA_site6308]	10.3 ± 0.3

Sequence	gcPBM binding intensity (ln)
AAATAAAAAAAAAAAAAAAATAACTTAAATGGGATA [TGCATGCA_negctrl_site595]	8.33 ± 0.58
AACTTACTTGGACATACACACATATATATATATATA [CACACA_site2978]	9.78 ± 0.3
TACACGCTAAAATACACACACACACCCACATATATA [CACACA_site4153]	10.2 ± 0.11
AAATTATAATATAATACACACATAAAAAAAAAAAAA [CACACA_site7]	8.93 ± 0.47
TGAAATGATATATAAACACACATATATATATATATA [CACACA_site3511]	9.62 ± 0.25
AATATTTTAATGCACACACACAAAAAAAAAAAAAAA [CACACA_site7374]	9.18 ± 0.33
TTATAAAAAGAACAATTAAAAAAAAATAAAATAAAA [XGTACX_negctrl_site398]	8.4 ± 0.63
CACACGCACGAACACACACACACACGCACGCACATA [CACACA_site6305]	10.4 ± 0.13
ATATATATATATATATGTACGTACTCAGTTATGCCT [XGTACX_site453]	10.2 ± 0.29
CCATAAAAAGGATACACACACACACCGACATATATA [CACACA_site4653]	10.2 ± 0.23
AAAAAAAAAAAAAAAACACACATACATACATACATA [CACACA_site6125]	9.26 ± 0.41
GTTACACCAACAAACACACACACACCCACCCACAAA [CACACA_site2427]	10.3 ± 0.16
AAAATACATAGACACACACACACACGGATATAAATA [CACACA_site7643]	10.2 ± 0.2
ATAATCCTTAAACACACACACACACTAATAAATAAA [CACACA_site8052]	10.1 ± 0.25
CGCACACGCAGACACACACACACATATAAATAAATA [CACACA_site7101]	9.74 ± 0.37
TTTTTAAAAAAGATAAGCGAAAGAATTAATTTTTAA [GTGCAC_negctrl_site197]	8.13 ± 0.52
TTTAAATACAGACATACACACATACACCCACATATA [CACACA_site8078]	9.61 ± 0.15
GAATTATATACTTATTGTACAAAAAAAAAAAAAAAA [XGTACX_site3193]	8.36 ± 0.4
CAATCAAAGAAACACACACACACCTAAACATAAAAG [CACACA_site2756]	10.2 ± 0.33
